In PubChem BioAssay AID588689 (Southern Research Specialized Biocontainment Screening …, 2011) one finds inhibition data, which are given here for 86 compounds.

Among all 340,000 compounds or so, about 1,000 (0.29%) were called active. No stated cut-off is given here; in the data, inconclusive means inhibition above about 29% without an active follow-up result; inactive means below that. The list is a sample of the results. Results with a measured potency or affinity are listed apart.

The assay deals with Genome polyprotein (Dengue virus type 2 (strain 16681-PDK53)) (UniProt P29991). Description: Dengue-2 NS5 methyltransferase inhibitors, primary screen, biochemical, confirmation dose response (AID 588689). The note with it: Dengue-2 NS5 methyltransferase capping enzyme assay, at 25 µM, stronger effect = higher value.
Genome polyprotein (Dengue virus type 2 (strain 16681-PDK53)), sequence (P29991 whole entry, looked up): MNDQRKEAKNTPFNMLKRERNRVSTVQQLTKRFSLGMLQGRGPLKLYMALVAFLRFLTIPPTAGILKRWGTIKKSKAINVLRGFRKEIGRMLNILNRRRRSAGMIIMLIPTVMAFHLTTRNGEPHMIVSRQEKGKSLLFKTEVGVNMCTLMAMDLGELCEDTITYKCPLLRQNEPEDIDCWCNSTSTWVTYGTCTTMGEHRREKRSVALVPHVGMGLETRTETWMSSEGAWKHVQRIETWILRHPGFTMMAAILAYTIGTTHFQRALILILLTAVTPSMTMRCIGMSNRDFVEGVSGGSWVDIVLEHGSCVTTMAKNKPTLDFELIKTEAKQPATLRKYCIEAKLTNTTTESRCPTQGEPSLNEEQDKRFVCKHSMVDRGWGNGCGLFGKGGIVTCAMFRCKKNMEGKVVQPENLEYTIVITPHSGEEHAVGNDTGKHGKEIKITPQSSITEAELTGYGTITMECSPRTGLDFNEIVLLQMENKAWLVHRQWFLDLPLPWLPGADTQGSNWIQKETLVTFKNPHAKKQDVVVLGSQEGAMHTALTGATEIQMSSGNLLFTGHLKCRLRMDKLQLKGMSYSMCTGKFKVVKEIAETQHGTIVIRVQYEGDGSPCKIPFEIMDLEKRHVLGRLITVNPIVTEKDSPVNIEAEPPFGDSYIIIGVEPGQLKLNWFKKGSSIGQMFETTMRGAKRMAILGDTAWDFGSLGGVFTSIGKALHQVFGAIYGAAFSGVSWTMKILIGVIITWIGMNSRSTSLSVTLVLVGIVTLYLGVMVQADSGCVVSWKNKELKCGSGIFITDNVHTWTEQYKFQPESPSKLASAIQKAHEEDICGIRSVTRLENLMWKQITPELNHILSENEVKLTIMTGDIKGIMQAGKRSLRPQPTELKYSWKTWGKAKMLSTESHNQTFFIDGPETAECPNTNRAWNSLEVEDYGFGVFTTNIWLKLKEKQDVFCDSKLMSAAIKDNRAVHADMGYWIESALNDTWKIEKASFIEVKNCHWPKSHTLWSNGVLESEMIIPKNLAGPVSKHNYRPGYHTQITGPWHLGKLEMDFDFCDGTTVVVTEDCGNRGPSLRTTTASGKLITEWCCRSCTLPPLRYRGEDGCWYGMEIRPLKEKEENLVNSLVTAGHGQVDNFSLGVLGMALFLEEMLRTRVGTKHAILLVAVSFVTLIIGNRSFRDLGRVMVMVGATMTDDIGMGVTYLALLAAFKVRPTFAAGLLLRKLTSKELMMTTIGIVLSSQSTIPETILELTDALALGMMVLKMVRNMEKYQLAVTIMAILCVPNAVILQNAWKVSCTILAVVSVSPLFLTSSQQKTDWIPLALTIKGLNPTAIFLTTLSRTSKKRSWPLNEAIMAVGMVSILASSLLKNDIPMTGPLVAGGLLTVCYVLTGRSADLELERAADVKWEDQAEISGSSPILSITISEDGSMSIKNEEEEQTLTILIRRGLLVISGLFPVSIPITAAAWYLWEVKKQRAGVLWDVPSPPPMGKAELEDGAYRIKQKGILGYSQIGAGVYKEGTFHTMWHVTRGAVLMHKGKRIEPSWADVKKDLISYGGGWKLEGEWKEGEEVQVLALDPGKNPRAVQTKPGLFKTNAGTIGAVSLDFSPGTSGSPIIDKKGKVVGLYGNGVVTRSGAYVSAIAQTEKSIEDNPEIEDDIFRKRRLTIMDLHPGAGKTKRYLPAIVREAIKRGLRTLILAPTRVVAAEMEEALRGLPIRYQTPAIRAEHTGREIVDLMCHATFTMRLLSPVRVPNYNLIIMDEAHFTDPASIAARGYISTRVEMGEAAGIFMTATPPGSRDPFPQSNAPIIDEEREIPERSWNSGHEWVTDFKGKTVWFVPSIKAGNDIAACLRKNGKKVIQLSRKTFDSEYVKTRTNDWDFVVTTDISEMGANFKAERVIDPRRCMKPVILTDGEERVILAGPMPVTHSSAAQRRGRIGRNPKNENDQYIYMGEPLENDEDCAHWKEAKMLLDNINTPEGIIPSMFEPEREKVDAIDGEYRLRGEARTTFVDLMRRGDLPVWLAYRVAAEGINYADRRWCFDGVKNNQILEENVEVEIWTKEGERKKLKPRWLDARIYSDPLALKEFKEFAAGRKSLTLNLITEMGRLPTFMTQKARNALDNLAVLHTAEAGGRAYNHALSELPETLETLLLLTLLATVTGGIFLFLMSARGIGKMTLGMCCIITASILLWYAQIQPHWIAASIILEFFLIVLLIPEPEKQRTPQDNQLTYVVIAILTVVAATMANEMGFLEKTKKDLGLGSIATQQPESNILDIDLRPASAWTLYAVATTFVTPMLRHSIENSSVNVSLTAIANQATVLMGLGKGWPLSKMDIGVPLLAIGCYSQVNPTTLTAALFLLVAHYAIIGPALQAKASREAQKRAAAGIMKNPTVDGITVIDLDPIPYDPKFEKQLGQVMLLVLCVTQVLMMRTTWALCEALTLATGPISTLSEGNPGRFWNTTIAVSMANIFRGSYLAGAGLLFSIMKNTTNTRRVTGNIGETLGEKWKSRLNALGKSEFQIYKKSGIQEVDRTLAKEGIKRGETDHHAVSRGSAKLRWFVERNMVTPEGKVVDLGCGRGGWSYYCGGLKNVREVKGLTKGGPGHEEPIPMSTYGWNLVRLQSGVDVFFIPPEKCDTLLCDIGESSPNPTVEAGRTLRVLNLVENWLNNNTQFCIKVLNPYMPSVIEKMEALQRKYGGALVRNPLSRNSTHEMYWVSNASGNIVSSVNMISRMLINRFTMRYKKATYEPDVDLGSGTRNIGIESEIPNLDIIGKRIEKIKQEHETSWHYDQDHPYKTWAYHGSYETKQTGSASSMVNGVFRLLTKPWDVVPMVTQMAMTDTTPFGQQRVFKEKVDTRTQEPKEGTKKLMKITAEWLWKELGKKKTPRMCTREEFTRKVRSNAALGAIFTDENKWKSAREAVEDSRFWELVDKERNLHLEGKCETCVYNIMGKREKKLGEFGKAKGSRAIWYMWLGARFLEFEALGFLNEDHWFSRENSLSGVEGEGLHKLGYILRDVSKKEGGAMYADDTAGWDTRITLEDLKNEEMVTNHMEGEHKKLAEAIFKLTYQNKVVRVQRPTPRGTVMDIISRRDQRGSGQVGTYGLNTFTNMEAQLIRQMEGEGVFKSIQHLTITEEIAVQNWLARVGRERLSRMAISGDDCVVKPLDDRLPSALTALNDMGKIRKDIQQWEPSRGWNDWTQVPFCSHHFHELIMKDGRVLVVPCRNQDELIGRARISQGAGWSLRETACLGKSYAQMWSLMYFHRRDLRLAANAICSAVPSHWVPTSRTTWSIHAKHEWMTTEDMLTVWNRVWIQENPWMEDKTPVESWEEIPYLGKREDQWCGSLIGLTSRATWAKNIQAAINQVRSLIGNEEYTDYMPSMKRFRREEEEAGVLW

The inhibition is the drop in the measured response relative to a control, in per cent. For the compound `CC1(C)C2CCC1(CS(=O)(=O)NCc1ccc(C(F)(F)F)cc1)C(=O)C2` (configuration not stated), the inhibition is -2.61% (inactive).

Consider `CCOC(=O)N1CCN(Cc2nc3ccc([N+](=O)[O-])cc3c(=O)n2-c2ccc(OC)cc2OC)CC1`, for which the inhibition is -7.83% (inactive).

With `Cc1ccc(C2(C)NC(=O)N(CC(=O)NNC(=O)c3cc(C)oc3C)C2=O)cc1` (configuration not stated), the inhibition was -2.16% (inactive). The same measure, in the same setting: the result for `CC1CC1C(=O)N(C)CC(=O)Nc1ccccc1Br` (configuration not stated) reads -5.16% (inactive); that for `Cc1cc(C(=O)OC(C)C(=O)NC2CCCCC2)c(C)o1` (configuration not stated), 3.67% (inactive); that for `O=C(NC1CC2CCCC(C1)N2CC(=O)N1CCCc2ccccc21)C1CCCCC1` (configuration not stated), -6.56% (inactive). On the same count and under the same terms, the result for `Cc1cccc(-n2cnc3sc(C)c(C)c3c2=O)c1` reads 3.09% (inactive); that for `O=C(O)c1ccc(COc2ccc(CO)cc2Cl)cc1`, -1.37% (inactive); that for `COC(=O)c1ccc(COc2ccccc2/C=N/NS(=O)(=O)c2ccccc2)cc1`, -8.06% (inactive). Still for that read-out and setting: the result for `COc1cc(/C=C2/NC(=O)NC2=O)cc(Br)c1OCc1ccc(C(=O)O)cc1` reads -4.44% (inactive); that for `O=C(O)c1ccc(COc2ccccc2/C=C2/NC(=O)N(c3cccc(Cl)c3)C2=O)cc1`, 6.55% (inactive); that for `COC(=O)c1ccc(COc2ccc(/C=N/Nc3cccc(C(=O)O)c3)cc2)cc1`, 8.5% (inactive). Turning to `CN1C(=O)S/C(=C\c2ccccc2OCc2ccc(C(=O)O)cc2)C1=O`, the inhibition was 2.95% (inactive). Same read-out and setting: the result for `C=CCc1cc(C=O)cc(OC)c1OCc1ccc(C(=O)O)cc1` reads -5.83% (inactive); that for `O=C1NC(=S)N/C1=C\c1ccccc1OCc1ccc(C(=O)O)cc1`, -6.96% (inactive). Still for that read-out and setting: in the case of `Cc1cccc(C(=O)OCC(=O)Nc2c(C)n(C)n(-c3ccccc3)c2=O)c1O` it was -4.38% (inactive); in that of `N#Cc1ccc(NC(=O)c2sc3cc(C(F)(F)F)cnc3c2-c2cccs2)cc1`, -3.46% (inactive). The same measure, in the same setting: the result for `CC(C)CN(C(=O)c1ccc(N2CCCC2=O)cc1)C1CCS(=O)(=O)C1` (configuration not stated) reads 2.16% (inactive); that for `COc1ccc(N(C(=O)c2ccco2)C(C(=O)NC2CCCC2)c2ccc(OC)c(OC)c2)cc1` (configuration not stated), -4.04% (inactive).

On to `N#Cc1ccc2ccn(CC(=O)NCc3ccco3)c2c1`, for which the inhibition was -5.46% (inactive).

In the case of `O=C(CCn1cnc2ccccc2c1=O)Nc1ccc(Cl)c(Cl)c1`, the inhibition is 1.31% (inactive). Same read-out and setting: the result for `COc1cccc(/C=C/c2ccccn2)c1O` reads -0.77% (inactive); that for `COc1cccc(/C=N/Nc2ccc([N+](=O)[O-])cc2)c1O`, -38.8% (inactive). On the same count and under the same terms, in the case of `O=C(COc1ccccc1/C=C\c1nc(O)c([N+](=O)[O-])c(=O)[nH]1)Nc1ccccc1` it was 2.19% (inactive); in that of `CCOc1ccccc1/C=C\c1nc(O)c([N+](=O)[O-])c(=O)[nH]1`, 5.29% (inactive); in that of `CCCCCCSc1cc(-c2nc3cc(C)ccn3c2NC2CCCCC2)ccc1OC`, -8.81% (inactive). Take `O=C(c1ccc(Cn2c(=O)[nH]c3ccsc3c2=O)cc1)N1CCN(c2ccccc2)CC1`: the inhibition is -1.16% (inactive). The same measure, in the same setting: in the case of `COc1ccc(CN(C)C(=O)c2cccc(NS(=O)(=O)c3ccccc3)c2)c(OC)c1` it was 0.32% (inactive); in that of `O=C(CN(c1ccc(F)cc1)S(=O)(=O)c1ccccc1)NC1CCCCCC1`, 0% (inactive); in that of `Cc1ccc(/C=C/c2nc3sc(C(=O)O)c(C)c3c(=O)[nH]2)cc1[N+](=O)[O-]`, -2.44% (inactive). Same read-out and setting: in the case of `COc1cccc(CNC(=O)Cn2ccc3cc(S(=O)(=O)N4CCCC4)ccc32)c1` it was -0.45% (inactive); in that of `COc1ccc(N(C(=O)Cn2nnc(-c3ccc(Cl)cc3)n2)C(C(=O)NCC2CCCO2)c2ccncc2)cc1` (configuration not stated), -2.22% (inactive). Regarding `CCOC(=O)c1nn(-c2ccccc2)c(=O)c2c(N)scc12`, the inhibition was 7.81% (inactive).

Consider `CCOC(=O)c1nn(-c2ccc(C)cc2)c(=O)c2c(N)scc12`, for which the inhibition was 12.4% (inactive). Regarding `COc1ccc(/C=N/NC(=O)c2nn(-c3ccc(Cl)cc3)c(=O)c3c(N)scc23)cc1`, the inhibition is 65.9% (inactive). The inhibition (measured here: pilot screen replicate inhibition) is 10.3%. Regarding `COc1ccc(/C=N/NC(=O)c2nn(-c3ccccc3)c(=O)c3c(N)scc23)cc1`, the inhibition was 50% (inactive). On the same count and under the same terms, the result for `Cc1ccc2c(c1)NC(=O)c1cccnc1N2` reads -0.54% (inactive); that for `Cc1nnc(SC(C)C(=O)N(C)C2CCCCC2)n1N` (configuration not stated), -0.37% (inactive); that for `CCOc1cc(C(=O)NCCC(=O)N2CCC3(CC2)NCCc2[nH]cnc23)cc(OCC)c1OCC`, -6.21% (inactive). Same read-out and setting: the result for `CCCCN1CC[C@H]2C=CC[C@@H](C(=O)N3CCN(c4ccccc4)CC3)[C@H]2C1=O` reads -5.46% (inactive); that for `Cc1ccc(-n2nc(CN3CCOCC3)c(-c3ccccc3)c2N)cc1Cl`, -2.18% (inactive); that for `O=Cc1cc(N=Nc2ccccc2Cl)ccc1O`, 11.1% (inactive).

Take `O=Cc1cc(N=Nc2ccc(S(=O)(=O)O)cc2)ccc1O`: the inhibition was 14.6% (inactive).

For the compound `CCOC(=O)c1sc(Nc2ccc(OCC)cc2)nc1C`, the inhibition was -9.95% (inactive). On the same count and under the same terms, in the case of `COc1ccc(/C=C2/C(=O)N(c3c(F)c(F)c(F)c(F)c3F)N=C2C)cc1` it was 27.1% (inactive).

For the compound `Cc1ccc(NC(=C(C#N)C#N)c2ccccc2)cc1`, the inhibition is 6.86% (inactive). Still for that read-out and setting: the result for `O=C1C(=O)N(CCCn2ccnc2)C(c2ccc([N+](=O)[O-])cc2)/C1=C(\O)c1ccc2c(c1)OCCO2` (configuration not stated) reads -1.86% (inactive); that for `O=C(C[C@@H]1C/C=C\C[C@H](Cc2ccc(F)cc2)C(=O)OCCNC1=O)N[C@H](CO)Cc1ccccc1`, -4.01% (inactive). The same measure, in the same setting: in the case of `O=[N+]([O-])c1cc(Br)cc(C=Nc2ccc3c(c2)OCO3)c1O` it was 17.9% (inactive); in that of `O=[N+]([O-])c1ccc(O)c(C=Nc2ccc3c(c2)OCCO3)c1`, 2.55% (inactive). Still for that read-out and setting: the result for `O=C(O)c1ccc(NC2OC[C@@H](O)[C@H](O)[C@H]2O)cc1` (some centres not stated) reads 1.47% (inactive). Turning to `CC(=O)Nc1ccc(S(=O)(=O)NC2CC(=O)N(c3ccc(C)c(C)c3)C2)cc1` (configuration not stated), the inhibition was -8.06% (inactive). Consider `CCCCn1c(N)c(N(CCC(C)C)C(=O)CCCc2nc3ccccc3s2)c(=O)[nH]c1=O`, for which the inhibition was 0.96% (inactive). Turning to `CCSc1nc(O)c(C2OC(=O)c3c2ccc(OC)c3OC)c(=O)n1-c1ccccc1` (configuration not stated), the inhibition was -0.81% (inactive).

Consider `CCCSc1nc(O)c(C2OC(=O)c3c2ccc(OC)c3OC)c(=O)n1C` (configuration not stated), for which the inhibition was 4.42% (inactive).

For `Cc1ccc(CNC(=O)Cn2c(=O)c3sccc3n(Cc3ccc([N+](=O)[O-])cc3)c2=O)cc1`, the inhibition is -4.46% (inactive). Take `COc1cc2c(cc1C1C(C#N)=C(N)OC3=C1C(=O)CC(C)(C)C3)OCO2` (configuration not stated): the inhibition was 2.7% (inactive). On the same count and under the same terms, the result for `COc1ccc(C(C(=O)NC(C)(C)C)N(C(=O)CNC(=O)c2cccs2)c2cccnc2)cc1OC` (configuration not stated) reads 0.81% (inactive); that for `CCN(CCCNC(=O)C1CCN(S(=O)(=O)CC)CC1)c1ccccc1`, 0% (inactive); that for `CCOC(=O)C1CCN(c2c(NCCCN(CC)c3ccccc3)c(=O)c2=O)CC1`, -1.39% (inactive). On the same count and under the same terms, the result for `N#Cc1c(NC(=O)C(=O)NCCCN2CCOCC2)sc2c1CCC2` reads -10.5% (inactive). Still for that read-out and setting: the result for `COc1cccc(COC(=O)c2c(C)nn(-c3ccccc3)c2Cl)c1OC` reads -1.3% (inactive); that for `COc1ccc(C(c2c(C)n(C)n(-c3ccccc3)c2=O)c2c(C)n(C)n(-c3ccccc3)c2=O)c(OC)c1OC`, 4.27% (inactive). As for `O=C(CC1(CC(=O)N2CCOCC2)CCCC1)Nc1ccccc1`, the inhibition was 1.1% (inactive). On the same count and under the same terms, in the case of `Cc1c(C(c2ccc([N+](=O)[O-])cc2)c2c(C)n(C)n(-c3ccccc3)c2=O)c(=O)n(-c2ccccc2)n1C` it was -2.74% (inactive); in that of `Cc1[nH]n(-c2ccccc2)c(=O)c1N=Nc1ccccc1O`, -2.22% (inactive); in that of `Cc1[nH]n(-c2ccccc2)c(=O)c1C(C[N+](=O)[O-])c1ccc(F)cc1` (configuration not stated), 1.46% (inactive). With `Cc1ccc(C(C[N+](=O)[O-])c2c(C)[nH]n(-c3ccccc3)c2=O)cc1` (configuration not stated), the inhibition was 12.3% (inactive). The same measure, in the same setting: in the case of `Cc1[nH]n(-c2ccccc2)c(=O)c1C(c1ccccc1C(=O)O)c1c(C)[nH]n(-c2ccccc2)c1=O` it was -2.59% (inactive). Same read-out and setting: in the case of `Cc1c(C(c2cccc(O)c2)c2c(C)n(C)n(-c3ccccc3)c2=O)c(=O)n(-c2ccccc2)n1C` it was 0.66% (inactive); in that of `Cc1c(C(c2ccc(C(=O)O)cc2)c2c(C)n(C)n(-c3ccccc3)c2=O)c(=O)n(-c2ccccc2)n1C`, -3.92% (inactive).

For the compound `Cc1[nH]n(-c2ccccc2)c(=O)c1N=Nc1ccccc1C(=O)N1CCOCC1`, the inhibition is -1.82% (inactive). On to `COC(=O)[C@@H]1C[C@@]2(O)[C@H](O)[C@H](O)[C@H](O)C[C@H]2N1Cc1cccc2ccccc12`, for which the inhibition was -3.14% (inactive). The same measure, in the same setting: in the case of `Cc1nonc1CN(C)C(=O)CC1C(=O)NCCN1Cc1c(F)cccc1Cl` (configuration not stated) it was 0% (inactive); in that of `Cc1ccc(OCc2cc(C(=O)N3CCCC(O)C3)no2)cn1` (configuration not stated), 3.18% (inactive). On the same count and under the same terms, the result for `COc1ccc(-c2cc(C(F)(F)F)nc(NCc3cccs3)n2)cc1` reads -0.64% (inactive); that for `Cc1csc(NC(=O)c2ccc(COc3ccccc3)o2)n1`, -0.81% (inactive). The same measure, in the same setting: the result for `COc1cccc(NC(=S)NC2CC3CCCC(C2)N3C2CCCC2)c1` (configuration not stated) reads -6.24% (inactive).

Regarding `CCCCCN(C(=O)CCC(=O)OCc1cccc(C(F)(F)F)c1)c1c(N)n(CCCC)c(=O)[nH]c1=O`, the inhibition is -5.15% (inactive). Same read-out and setting: in the case of `Cc1[nH]n(-c2cccc([N+](=O)[O-])c2)c(=O)c1-c1ccccc1` it was -10.7% (inactive); in that of `O=c1c2cc([N+](=O)[O-])cc([N+](=O)[O-])c2[nH]n1-c1ccccc1`, 22.2% (inactive); in that of `Cc1[nH][nH]c(=O)c1C(c1ccc(O)c([N+](=O)[O-])c1)c1c(C)[nH][nH]c1=O`, 5.19% (inactive).

Take `Cc1[nH]n(-c2ccccc2)c(=O)c1N=Nc1cccc([N+](=O)[O-])c1`: the inhibition is -3.97% (inactive). Turning to `COc1ccc(-n2c3c(cc(C(=O)NC4CCSC4=O)c2=O)C(=O)CC(C)(C)C3)cc1` (configuration not stated), the inhibition is 3.46% (inactive). On the same count and under the same terms, in the case of `CC1(C)CC(=O)C=C(c2ccc3ccccc3c2)C1` it was 6.35% (inactive). On the same count and under the same terms, the result for `CC1CCCN(CCC(=O)Nc2ccc3c(c2)CCC3)C1` (configuration not stated) reads -0.41% (inactive).
